# The full list was thinned out, with the strongest signals kept by preference.
# B1: HFR-3 (Triticum aestivum) (protein)
# chain: MKGLLLCALALAFAAVTTHAQLQSCPTRCGKQADGMECPNNLCCSKDGYCGLGVDYCSAGAGCQSGACYDNKICGAQANGTLCRNNHCCSSGGRCGYGREYCSNGCQGGPCWADLKCGHLDNGKLCPNNLCCSQYGYCGLGPEFCGTGCQNGACSTDKPCGNKANGAPCTNNYCCSQYGSCGLGKDYCGTGCQNGACN
# Tests used:
# Assay in all cases: glycan array binding signal (z-score within array); higher = stronger binding
# Settings in all cases: glycan notation: IUPAC condensed, linker removed
# Glc(b1-6)Glc = target: Glc(b1-6)Glc
# Outline: (§1)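 The binding signal is a Z-score computed within each array and averaged over linkers. Arrays of the same protein sequence at different concentrations or buffers were also averaged together. Data originate from 3228 arrays in the Consortium for Functional Glycomics database, kept only where the protein sequence was available.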
# GlcA(b1-3)GlcNAc = target: GlcA(b1-3)GlcNAc
# Outline: as §1
# GlcA(b1-6)Gal = target: GlcA(b1-6)Gal
# Outline: as §1
# [1] = target: GlcNAc(a1-4)Gal(b1-4)GlcNAc(b1-3)Gal(b1-4)GlcNAc
# Outline: as §1
# [2] = target: GlcNAc(a1-6)Gal(b1-4)GlcNAc
# Outline: as §1
# [3] = target: GlcNAc(b1-3)Gal(b1-4)GlcNAc(b1-2)Man(a1-3)[GlcNAc(b1-3)Gal(b1-4)GlcNAc(b1-2)Man(a1-6)]Man(b1-4)GlcNAc(b1-4)GlcNAc
# Outline: as §1
# [4] = target: GlcNAc(b1-3)Gal(b1-4)GlcNAc(b1-3)Gal(b1-4)GlcNAc(b1-3)Gal(b1-4)GlcNAc(b1-2)[GlcNAc(b1-3)Gal(b1-4)GlcNAc(b1-3)Gal(b1-4)GlcNAc(b1-3)Gal(b1-4)GlcNAc(b1-6)]Man(a1-6)[GlcNAc(b1-3)Gal(b1-4)GlcNAc(b1-3)Gal(b1-4)GlcNAc(b1-3)Gal(b1-4)GlcNAc(b1-2)Man(a1-3)]Man(b1-4)GlcNAc(b1-4)[Fuc(a1-6)]GlcNAc
# Outline: as §1
# [5] = target: GlcNAc(b1-3)Gal(b1-4)GlcNAc(b1-3)Gal(b1-4)GlcNAc(b1-3)Gal(b1-4)GlcNAc(b1-3)Gal(b1-4)GlcNAc(b1-2)[GlcNAc(b1-3)Gal(b1-4)GlcNAc(b1-3)Gal(b1-4)GlcNAc(b1-3)Gal(b1-4)GlcNAc(b1-3)Gal(b1-4)GlcNAc(b1-6)]Man(a1-6)[GlcNAc(b1-3)Gal(b1-4)GlcNAc(b1-3)Gal(b1-4)GlcNAc(b1-3)Gal(b1-4)GlcNAc(b1-3)Gal(b1-4)GlcNAc(b1-2)Man(a1-3)]Man(b1-4)GlcNAc(b1-4)[Fuc(a1-6)]GlcNAc
# Outline: as §1
# [6] = target: GlcNAc(b1-3)Gal(b1-4)GlcNAc(b1-3)[GlcNAc(b1-3)Gal(b1-4)GlcNAc(b1-3)]GalNAc
# Outline: as §1
# [7] = target: GlcNAc(b1-3)Gal(b1-4)GlcNAc(b1-6)[GlcNAc(b1-3)]Gal(b1-4)GlcNAc
# Outline: as §1
# GlcNAc(b1-3)GalNAc = target: GlcNAc(b1-3)GalNAc
# Outline: as §1
# GlcNAc(b1-6)GalNAc = target: GlcNAc(b1-6)GalNAc
# Outline: as §1
# Kdn(a2-3)Gal(b1-3)GalNAc = target: Kdn(a2-3)Gal(b1-3)GalNAc
# Outline: as §1
# [8] = target: Man(a1-3)[Man(a1-6)]Man(a1-6)[Man(a1-3)]Man
# Outline: as §1
# [9] = target: Man(a1-3)[Man(a1-6)]Man(a1-6)[Man(a1-3)]Man(b1-4)GlcNAc(b1-4)GlcNAc
# Outline: as §1
# [10] = target: Man(a1-3)[Man(a1-6)]Man(b1-4)GlcNAc(b1-4)GlcNAc
# Outline: as §1
# Neu5Ac(a2-3)Gal = target: Neu5Ac(a2-3)Gal
# Outline: as §1
# [11] = target: Neu5Ac(a2-3)Gal(b1-4)GlcNAc(b1-3)Gal(b1-4)GlcNAc(b1-3)[Neu5Ac(a2-3)Gal(b1-4)GlcNAc(b1-3)Gal(b1-4)GlcNAc(b1-6)]GalNAc
# Outline: as §1
# [12] = target: Neu5Ac(a2-3)Gal(b1-4)GlcNAc(b1-3)Gal(b1-4)[Fuc(a1-3)]GlcNAc
# Outline: as §1
# [13] = target: Neu5Ac(a2-3)Gal(b1-4)[Fuc(a1-3)]GlcNAc(b1-3)GalNAc
# Outline: as §1
# [14] = target: Neu5Ac(a2-3)GalNAc(b1-4)GlcNAc
# Outline: as §1
# [15] = target: Neu5Ac(a2-6)Gal(b1-4)GlcNAc(b1-2)Man
# Outline: as §1
# [16] = target: Neu5Ac(a2-6)Gal(b1-4)GlcNAc(b1-2)Man(a1-6)[Gal(b1-4)GlcNAc(b1-2)Man(a1-3)]Man(b1-4)GlcNAc(b1-4)GlcNAc
# Outline: as §1
# [17] = target: Neu5Ac(a2-6)Gal(b1-4)GlcNAc(b1-2)Man(a1-6)[GlcNAc(b1-2)Man(a1-3)]Man(b1-4)GlcNAc(b1-4)GlcNAc
# Outline: as §1
# [18] = target: Neu5Ac(a2-6)Gal(b1-4)GlcNAc(b1-3)Gal(b1-4)GlcNAc(b1-2)Man(a1-3)[Neu5Ac(a2-6)Gal(b1-4)GlcNAc(b1-3)Gal(b1-4)GlcNAc(b1-2)Man(a1-6)]GalNAc
# Outline: as §1
# [19] = target: Neu5Ac(a2-6)Gal(b1-4)GlcNAc(b1-3)Gal(b1-4)GlcNAc(b1-3)[Neu5Ac(a2-6)Gal(b1-4)GlcNAc(b1-3)Gal(b1-4)GlcNAc(b1-6)]GalNAc
# Outline: as §1
# [20] = target: Neu5Ac(a2-6)Gal(b1-4)GlcNAc(b1-6)[Gal(b1-3)GlcNAc(b1-3)]Gal(b1-4)Glc
# Outline: as §1
# [21] = target: Neu5Gc(a2-3)Gal(b1-3)GlcNAc
# Outline: as §1
# [22] = target: Neu5Gc(a2-8)Neu5Gc(a2-3)Gal(b1-4)GlcNAc
# Outline: as §1
binder,measurement,setting,value
B1,glycan array binding signal (z-score),Glc(b1-6)Glc,-0.1
same,glycan array binding signal (z-score),GlcA(b1-3)GlcNAc,0.799
same,glycan array binding signal (z-score),GlcA(b1-6)Gal,-0.641
same,glycan array binding signal (z-score),[1],0.598
same,glycan array binding signal (z-score),[2],-0.582
same,glycan array binding signal (z-score),[3],0.65
same,glycan array binding signal (z-score),[4],2.43
same,glycan array binding signal (z-score),[5],1.15
same,glycan array binding signal (z-score),[6],0.04
same,glycan array binding signal (z-score),[7],-1.09
same,glycan array binding signal (z-score),GlcNAc(b1-3)GalNAc,2.18
same,glycan array binding signal (z-score),GlcNAc(b1-6)GalNAc,-0.591
same,glycan array binding signal (z-score),Kdn(a2-3)Gal(b1-3)GalNAc,2.75
same,glycan array binding signal (z-score),[8],2.17
same,glycan array binding signal (z-score),[9],3.89
same,glycan array binding signal (z-score),[10],0.828
same,glycan array binding signal (z-score),Neu5Ac(a2-3)Gal,-0.367
same,glycan array binding signal (z-score),[11],0.555
same,glycan array binding signal (z-score),[12],-0.597
same,glycan array binding signal (z-score),[13],-0.052
same,glycan array binding signal (z-score),[14],1.18
same,glycan array binding signal (z-score),[15],0.755
same,glycan array binding signal (z-score),[16],-0.801
same,glycan array binding signal (z-score),[17],-0.077
same,glycan array binding signal (z-score),[18],0.189
same,glycan array binding signal (z-score),[19],0.943
same,glycan array binding signal (z-score),[20],-0.251
same,glycan array binding signal (z-score),[21],-0.969
same,glycan array binding signal (z-score),[22],-0.961
